These results are taken from PubChem BioAssay (Tox21).

Test [1] can be described thus: qHTS assay to identify small molecule agonists of the androgen receptor (AR) signaling pathway in the presence of an antagonist - cell viability counter screen (AID 1259379). Also: nearly all actives have a fitted effect of over 25% in size. Also: potency is read from the fitted curve at half-maximal effect.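 As to activity change, negative = cytotoxicity: MDA-kb2 human breast cancer cells carrying an MMTV luciferase reporter; series mostly up to about 92 µM.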 An outline of the steps: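 Viability counter screen: CellTiter-Fluor fluorescence, measured in the same wells as the luciferase read-out. MDA-kb2 cells, 3,000/well, with nilutamide at 3.0uM final and compounds at 15 concentrations, 16 hr at 37C, 0% CO2.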

The nature of test [2]: qHTS assay to identify small molecule agonists of the estrogen receptor beta (ER-beta) signaling pathway - cell viability counter screen (AID 1259380). Also: nearly all actives have a fitted effect of over 30% in size. Also: potency is read from the fitted curve at half-maximal effect. In outline:
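Luminescence read-out (CellTiter-Glo, 30 min, room temp) taken in the same wells as the beta-lactamase reporter assay; ER-beta-UAS-bla HEK293T cells exposed to DMSO-dissolved compounds for 16 hr at 37C in 2% charcoal-stripped FBS medium.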

Test [3] has as its target Androgen receptor (Homo sapiens) (UniProt P10275). Briefly: qHTS assay to identify small molecule agonists of the androgen receptor (AR) signaling pathway in the presence of an antagonist (AID 1259381; calls by dose curve; also: nearly all actives have a fitted effect of over 15% in size). In outline: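 Luciferase read-out (ONE-Glo, 30min room temperature) in MDA-kb2 MMTV-reporter cells; agonist mode run in presence of AR antagonist nilutamide, 3.0uM final. Compounds tested as 15-point series, 16hr exposure at 37C, 0% CO2.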

The nature of test [4]: qHTS assay to identify small molecule antagonists of the estrogen receptor beta (ER-beta) signaling pathway - cell viability counter screen (AID 1259382). Also: nearly all actives have a fitted effect of over 55% in size. Also: potency is read from the fitted curve at half-maximal effect. As to activity change, negative = cytotoxicity: series mostly up to about 92 µM. In outline:
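Luminescent ATP read-out (CellTiter-Glo, 30 min, RT) taken in the same wells as the bla reporter assay. HEK293T ER-beta-UAS-bla cells in 2% charcoal-stripped FBS were exposed to compounds with 1nM E2 for 16 hr at 37C.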

Test [5] deals with Estrogen receptor (Homo sapiens) (UniProt P03372). Kind of test: qHTS assay to identify small molecule agonists of the estrogen receptor alpha (ER-alpha) signaling pathway in the presence of an antagonist (AID 1259383; calls by dose curve; also: top concentration of the series differs between compounds; nearly all actives have a fitted effect of over 15% in size). In outline:
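Luciferase luminescence (ONE-Glo, 30min at room temperature) measured in VM7Luc4E2 cells after 22hr compound exposure at 15 concentrations, with 10.0nM ICI-182,780 final present; cells express endogenous ER-alpha and carry four EREs upstream of luciferase.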

A short description of test [6]: qHTS assay to identify small molecule agonists or antagonists of the thyroid stimulating hormone receptor (TSHR) signaling pathway - wild type cell line counter screen (AID 1259384; calls by dose curve). An outline of the steps: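 Wild-type Hek293 cells, 800/well, 18 h at 37C, then compound with Ro20-1724 for 30 min RT. cAMP by HTRF (cAMP-d2/anti-cAMP cryptate), 1 h RT, fluorescence read. 15 concentrations, triplicates.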

Test [7] addresses Thyrotropin receptor (Homo sapiens) (UniProt P16473). Briefly: qHTS assay to identify small molecule antagonists of the thyroid stimulating hormone receptor (TSHR) signaling pathway (AID 1259385; calls by dose curve; also: nearly all actives have a fitted effect of over 20% in size). An outline of the steps:
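TSHR-HEK293 cells (800/well) plated 18 h, then compounds with Ro20-1724 and TSH at 1.5 ng/mL final, 30 min at room temperature. cAMP quantified by HTRF (cAMP-d2/anti-cAMP-cryptate, 1 h); 15 concentrations in triplicate.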

Test [8] in a line: qHTS assay to identify small molecule agonists of the estrogen receptor alpha (ER-alpha) signaling pathway in the presence of an antagonist - cell viability counter screen (AID 1259386). Also: series mostly up to about 92 µM; nearly all actives have a fitted effect of over 30% in size. An outline of the steps: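 Read-out: CellTiter-Fluor fluorescence after 1hr reagent incubation, measured in the same wells as the luciferase readout. VM7Luc4E2 cells were exposed to 15 compound concentrations with 10.0nM ICI-182,780 for 22hr at 37C.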

Test [9] deals with Progesterone receptor (Homo sapiens) (UniProt P06401). Briefly: qHTS assay to identify small molecule agonists of the progesterone receptor (PR) signaling pathway (AID 1346784; calls by dose curve; also: nearly all actives have a fitted effect of over 30% in size). In outline: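 The screen uses PR-UAS-bla HEK 293T cells in charcoal-stripped serum (2%). Compounds are applied for 16 hr at 37C after a 6 hr pre-incubation, and reporter activity is detected with a FRET beta-lactamase substrate after 2 hr at room temperature.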

Test [10] can be described thus: qHTS assay to identify small molecule antagonists of the progesterone receptor (PR) signaling pathway - cell viability counter screen (AID 1346798). Also: nearly all actives have a fitted effect of over 50% in size. Also: potency is read from the fitted curve at half-maximal effect. As to activity change, negative = cytotoxicity: series mostly up to about 92 µM. An outline of the steps:
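Viability was determined by ATP-based luminescence (CellTiter-Glo) in PR-UAS-bla HEK293T cells cultured in 2% charcoal-stripped serum and incubated 16 hr with compounds under R5020 stimulation.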

A short description of test [11]: qHTS assay to identify small molecule agonists of the progesterone receptor (PR) signaling pathway - cell viability counter screen (AID 1346799; calls by dose curve; also: nearly all actives have a fitted effect of over 45% in size; also: potency is read from the fitted curve at half-maximal effect). In outline: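 Viability was scored by ATP luminescence (CellTiter-Glo, 30 min, room temperature) in the same wells used for the reporter readout, after 16 hr compound exposure of PR-UAS-bla HEK293T cells.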
A short description of test [12]: qHTS assay to identify small molecule antagonists of the TGF-beta/Smad signaling pathway - cell viability counter screen (AID 1346824). Also: nearly all actives have a fitted effect of over 50% in size. In outline: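 SBE-bla HEK 293T cells, incubated overnight, then compound plus 0.25 ng/mL TGF-beta1 (stock added) for 5 hr at 37 C. Viability was read in the same wells by CellTiter-Glo luminescence after 30 min at room temperature.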

Test [13] can be described thus: qHTS assay to identify small molecule agonists of the TGF-beta/Smad signaling pathway - cell viability counter screen (AID 1346829). Also: top concentration of the series differs between compounds; nearly all actives have a fitted effect of over 45% in size. In outline:
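Tox21 qHTS format: SBE-bla HEK 293T cells treated with DMSO-dissolved compounds for 5 hr; CellTiter-Glo luminescence after 30 min at room temperature.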

Test [14] can be described thus: qHTS assay to identify small molecule agonists of the TGF-beta/Smad signaling pathway (AID 1346859; active = well fitted activation curve with a large enough effect in the signal ratio in the repeat runs, not every such curve was filed as active; the % refers to the signal ratio; also: series mostly up to about 77 µM). In outline:
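Dual-wavelength fluorescence (460/530 nm emission) quantified beta-lactamase expression under the Smad binding element in HEK 293T cells following 5 hr compound treatment at 37 C.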

The target in test [15] is Thyrotropin-releasing hormone receptor (Homo sapiens) (UniProt P34981). Kind of test: qHTS assay to identify small molecule antagonists of the thyrotropin-releasing hormone receptor (TRHR) signaling pathway (AID 1346877; active = well fitted inhibition curve with a large enough effect in the repeat runs, not every such curve was filed as active; also: series mostly up to about 51 µM). An outline of the steps: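 HEK293/TRHR cells, 18 h, 37 °C; Ca2+ dye 2 h; cpd 5 min RT; TRH 1 nM final; fluorescence read 3 min, 1 s intervals; 15 concs, triplicate.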

The target is the same in test [16]. Briefly: qHTS assay to identify small molecule agonists of the thyrotropin-releasing hormone receptor (TRHR) signaling pathway (AID 1346891; calls by dose curve;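 also: HEK293 cells expressing TRHR with calcium dye readout; series mostly up to about 58 µM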). In outline: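 Kinetic fluorescence (3 min, 1 s intervals) reported intracellular calcium after compound transfer onto TRHR-Hek293 cells pre-loaded with dye for 2 h at 37 °C.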
The nature of test [17]: Human pregnane X receptor (PXR) small molecule agonists, qHTS cell viability counter screen (AID 1346977). Also: nearly all actives have a fitted effect of over 50% in size. Also: potency is read from the fitted curve at half-maximal effect. In outline: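 HepG2 cells stably carrying the PXR-Luc reporter are cultured with 5% charcoal-stripped FBS and treated with compounds for 24hr. CellTiter-Fluor is added at 23hr and fluorescence is read after 1hr.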
The target of test [18] is Progesterone receptor (Homo sapiens) (UniProt P06401). Briefly: qHTS assay to identify small molecule antagonists of the progesterone receptor (PR) signaling pathway (AID 1346795; active = well fitted inhibition curve with a large enough effect in the signal ratio in the repeat runs, not every such curve was filed as active; the % refers to the signal ratio; also: potency is read from the fitted curve at half-maximal effect). An outline of the steps:
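After 6 hr plating at 37C in 2% stripped-serum medium, PR-UAS-bla HEK293T cells got compounds, then 1 nM R5020. Sixteen hours later, LiveBLAzer substrate was applied for 2 hr at room temperature and fluorescence was recorded.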

The target in test [19] is Estrogen receptor beta (Homo sapiens) (UniProt Q92731). Briefly: qHTS assay to identify small molecule antagonists of the estrogen receptor beta (ER-beta) signaling pathway (AID 1259378; active = well fitted inhibition curve with a large enough effect in the signal ratio in the repeat runs, not every such curve was filed as active; the % refers to the signal ratio; also: potency is read from the fitted curve at half-maximal effect). An outline of the steps: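 ER-beta-UAS-bla HEK293T cells in 2% charcoal-stripped FBS medium treated with compound plus 1nM final 17-beta-estradiol for 16 hr at 37C. Beta-lactamase reporter read by FRET substrate fluorescence after 2 hours at room temperature.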

Several values for one entry are separate records, joined by “and”; a condition that tells them apart may be missing. Equal values may be shown once. Values without a mark were called inactive. Results filed as inconclusive are left out. Activity calls are given as the source filed them. Unless noted, calls follow the shape of the dose curve; as a rule, active = well fitted curve in the direction sought with a large enough effect in the repeat runs; inconclusive = weak or mixed curves; inactive = no such curve, though single readings can be large; an effect the other way counts as inactive or inconclusive.
% is scaled to controls: 0 for no effect and ±100 for the full control effect.

Chain of Thyrotropin receptor (Homo sapiens) (P16473 whole entry, looked up): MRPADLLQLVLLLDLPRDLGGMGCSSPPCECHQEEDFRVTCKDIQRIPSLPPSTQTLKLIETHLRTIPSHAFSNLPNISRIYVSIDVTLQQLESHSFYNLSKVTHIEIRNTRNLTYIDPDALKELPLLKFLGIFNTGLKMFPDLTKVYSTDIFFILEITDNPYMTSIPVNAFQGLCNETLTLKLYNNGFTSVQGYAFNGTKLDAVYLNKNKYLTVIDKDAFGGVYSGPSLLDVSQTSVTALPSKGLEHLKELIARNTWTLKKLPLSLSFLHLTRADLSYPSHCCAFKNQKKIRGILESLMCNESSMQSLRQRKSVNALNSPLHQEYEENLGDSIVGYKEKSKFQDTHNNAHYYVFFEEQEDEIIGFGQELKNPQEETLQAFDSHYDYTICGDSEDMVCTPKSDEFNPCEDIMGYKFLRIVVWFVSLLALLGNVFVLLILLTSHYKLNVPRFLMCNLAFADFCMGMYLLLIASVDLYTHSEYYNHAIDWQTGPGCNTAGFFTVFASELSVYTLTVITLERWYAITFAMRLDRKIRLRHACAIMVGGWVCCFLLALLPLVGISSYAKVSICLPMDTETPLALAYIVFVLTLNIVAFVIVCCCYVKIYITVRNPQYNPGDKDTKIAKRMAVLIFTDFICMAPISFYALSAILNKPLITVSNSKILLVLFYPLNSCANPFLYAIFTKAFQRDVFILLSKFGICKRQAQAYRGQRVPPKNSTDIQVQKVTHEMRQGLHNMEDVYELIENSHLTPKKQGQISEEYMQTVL
Chain of Androgen receptor (Homo sapiens) (P10275 whole entry, looked up): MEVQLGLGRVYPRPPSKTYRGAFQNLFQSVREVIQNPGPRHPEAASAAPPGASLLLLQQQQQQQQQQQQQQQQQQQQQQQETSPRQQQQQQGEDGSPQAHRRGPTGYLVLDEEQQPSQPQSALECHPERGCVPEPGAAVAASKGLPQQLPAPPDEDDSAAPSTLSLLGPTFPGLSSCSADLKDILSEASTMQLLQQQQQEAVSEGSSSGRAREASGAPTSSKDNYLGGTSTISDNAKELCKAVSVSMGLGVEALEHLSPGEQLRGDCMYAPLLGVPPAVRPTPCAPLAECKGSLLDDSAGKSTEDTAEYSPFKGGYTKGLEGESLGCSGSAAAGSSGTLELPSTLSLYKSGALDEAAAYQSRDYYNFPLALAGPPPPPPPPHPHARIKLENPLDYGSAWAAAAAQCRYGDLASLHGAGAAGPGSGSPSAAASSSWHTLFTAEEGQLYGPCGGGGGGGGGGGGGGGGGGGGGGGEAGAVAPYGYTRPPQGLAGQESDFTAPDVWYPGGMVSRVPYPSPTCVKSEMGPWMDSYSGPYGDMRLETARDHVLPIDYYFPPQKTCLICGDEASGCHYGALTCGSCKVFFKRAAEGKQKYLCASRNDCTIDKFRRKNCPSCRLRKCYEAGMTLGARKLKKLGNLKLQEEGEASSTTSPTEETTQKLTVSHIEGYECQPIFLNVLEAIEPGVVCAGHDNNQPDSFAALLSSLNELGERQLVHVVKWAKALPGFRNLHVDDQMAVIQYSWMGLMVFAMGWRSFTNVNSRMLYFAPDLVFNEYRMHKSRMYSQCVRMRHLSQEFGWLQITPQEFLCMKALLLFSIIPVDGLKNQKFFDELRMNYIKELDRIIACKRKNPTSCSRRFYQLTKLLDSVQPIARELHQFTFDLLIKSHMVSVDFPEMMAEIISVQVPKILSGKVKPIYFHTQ
Chain of Thyrotropin-releasing hormone receptor (Homo sapiens) (P34981 whole entry, looked up): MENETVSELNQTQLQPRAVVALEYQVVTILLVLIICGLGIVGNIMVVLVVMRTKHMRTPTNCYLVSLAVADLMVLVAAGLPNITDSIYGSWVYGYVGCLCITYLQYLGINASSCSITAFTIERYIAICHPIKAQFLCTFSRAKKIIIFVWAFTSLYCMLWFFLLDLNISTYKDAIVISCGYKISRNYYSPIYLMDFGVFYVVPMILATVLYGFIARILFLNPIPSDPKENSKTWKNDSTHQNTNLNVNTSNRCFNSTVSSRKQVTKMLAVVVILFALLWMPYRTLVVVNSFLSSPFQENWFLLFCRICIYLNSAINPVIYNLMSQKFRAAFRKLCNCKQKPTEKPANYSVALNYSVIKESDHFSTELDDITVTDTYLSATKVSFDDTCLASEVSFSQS
Chain of Progesterone receptor (Homo sapiens) (P06401 whole entry, looked up): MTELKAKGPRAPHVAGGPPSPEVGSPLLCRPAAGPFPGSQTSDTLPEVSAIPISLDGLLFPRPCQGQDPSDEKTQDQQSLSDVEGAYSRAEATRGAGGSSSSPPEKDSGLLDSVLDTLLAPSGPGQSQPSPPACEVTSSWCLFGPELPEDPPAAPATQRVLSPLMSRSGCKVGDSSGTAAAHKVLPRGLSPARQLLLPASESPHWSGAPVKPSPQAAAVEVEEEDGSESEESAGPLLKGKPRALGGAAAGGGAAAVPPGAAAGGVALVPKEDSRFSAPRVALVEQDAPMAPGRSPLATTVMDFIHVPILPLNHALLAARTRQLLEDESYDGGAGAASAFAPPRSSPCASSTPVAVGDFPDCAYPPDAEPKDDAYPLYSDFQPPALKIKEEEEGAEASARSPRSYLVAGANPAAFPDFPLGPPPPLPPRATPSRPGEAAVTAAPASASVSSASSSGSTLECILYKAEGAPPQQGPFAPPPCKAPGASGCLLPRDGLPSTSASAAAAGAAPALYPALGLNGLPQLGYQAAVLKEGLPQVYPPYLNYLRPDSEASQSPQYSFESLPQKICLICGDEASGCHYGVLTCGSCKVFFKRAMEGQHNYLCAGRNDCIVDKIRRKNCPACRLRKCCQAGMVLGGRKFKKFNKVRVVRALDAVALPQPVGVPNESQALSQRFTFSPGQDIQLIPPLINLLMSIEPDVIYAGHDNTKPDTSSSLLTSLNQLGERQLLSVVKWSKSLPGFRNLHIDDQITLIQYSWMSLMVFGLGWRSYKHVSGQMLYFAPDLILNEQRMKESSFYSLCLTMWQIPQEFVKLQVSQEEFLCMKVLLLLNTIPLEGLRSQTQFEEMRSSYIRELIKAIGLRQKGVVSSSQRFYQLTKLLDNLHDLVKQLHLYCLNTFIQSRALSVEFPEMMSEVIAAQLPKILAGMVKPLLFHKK
Chain of Estrogen receptor (Homo sapiens) (P03372 whole entry, looked up): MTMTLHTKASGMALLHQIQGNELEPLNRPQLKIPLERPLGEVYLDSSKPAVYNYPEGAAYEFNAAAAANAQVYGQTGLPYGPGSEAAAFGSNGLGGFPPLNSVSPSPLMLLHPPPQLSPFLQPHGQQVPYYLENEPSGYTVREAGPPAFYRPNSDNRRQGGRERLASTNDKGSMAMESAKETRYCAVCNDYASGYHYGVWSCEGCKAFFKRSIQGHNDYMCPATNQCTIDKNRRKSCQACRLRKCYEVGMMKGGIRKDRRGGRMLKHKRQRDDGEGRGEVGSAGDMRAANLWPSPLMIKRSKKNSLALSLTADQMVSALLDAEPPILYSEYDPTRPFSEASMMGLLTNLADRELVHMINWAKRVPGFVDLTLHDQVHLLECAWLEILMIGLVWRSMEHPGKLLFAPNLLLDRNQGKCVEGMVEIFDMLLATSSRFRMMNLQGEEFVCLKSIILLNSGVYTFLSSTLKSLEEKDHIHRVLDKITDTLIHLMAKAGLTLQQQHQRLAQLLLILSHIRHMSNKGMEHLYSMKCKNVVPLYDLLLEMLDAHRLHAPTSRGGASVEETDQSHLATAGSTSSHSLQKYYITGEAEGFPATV
Chain of Estrogen receptor beta (Homo sapiens) (Q92731 whole entry, looked up): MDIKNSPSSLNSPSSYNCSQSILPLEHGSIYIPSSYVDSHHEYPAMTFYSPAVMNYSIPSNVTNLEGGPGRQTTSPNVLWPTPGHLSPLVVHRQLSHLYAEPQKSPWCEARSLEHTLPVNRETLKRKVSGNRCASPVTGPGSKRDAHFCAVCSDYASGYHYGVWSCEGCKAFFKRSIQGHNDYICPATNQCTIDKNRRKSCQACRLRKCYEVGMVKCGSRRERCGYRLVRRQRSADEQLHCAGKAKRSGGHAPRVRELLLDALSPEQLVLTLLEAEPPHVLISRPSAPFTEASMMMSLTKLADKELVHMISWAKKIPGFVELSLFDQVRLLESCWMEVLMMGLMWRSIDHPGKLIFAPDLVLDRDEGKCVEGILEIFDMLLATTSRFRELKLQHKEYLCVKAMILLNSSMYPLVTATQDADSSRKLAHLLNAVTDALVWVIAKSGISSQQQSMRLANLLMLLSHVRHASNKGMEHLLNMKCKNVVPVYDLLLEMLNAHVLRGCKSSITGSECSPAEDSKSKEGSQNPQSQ

For `CCCCCCCC(OC)OC`, the Potency result in test [1], in test [2], in [3], in test [4], in [5] and in test [7] was “inactive” in each case. Moreover, the Potency result in [8], in test [10], in [11], in [12], in test [13] and in test [14] was “inactive” each time. Also, the Potency entry in [15], in test [16] and in test [17] was “inactive” in each case. In addition, the molecule was classed as inactive in test [6] and in [9].

With `COc1cc(C(C)C)c2c(c1)S(=O)(=O)N(COc1cc(=O)n3cccc(OCCN4CCCCC4)c3n1)C2=O`, the activity change, negative = cytotoxicity in [1] is 0.166% [at 19 µM]; in test [2], -6.94% [at 19 µM]; in [4] it was -17.6% [at 19 µM]; in [8], 4.42% [at 19 µM]; in test [11], 20.1% [at 19 µM]; in test [13], 15.8% [at 15.8 µM]. Besides, the activation was -1.84% [at 19 µM] in test [3]; -2.57% [at 19 µM] in test [5]; 8.35% [at 19 µM] in test [9]; -2.24% [at 15.8 µM] in test [14]; -1.34% [at 11.8 µM] in test [16]. The cAMP activity change in [6] was 5.85% [at 18.9 µM]. The activity change, negative = inhibition in test [7] is -0.822% [at 19 µM]. Moreover, in test [12], the viability change, negative = cytotoxic was 14.4% [at 15.8 µM]. Further, the activity, negative = inhibition in test [15] was 0.273% [at 10.5 µM].

For `CCCSS/C(CCO)=C(\C)N(C=O)Cc1cnc(C)nc1N`, the Potency result in test [1], in [3], in test [4], in test [5], in test [7] and in test [8] was “inactive” each time. For the same molecule, the Potency result in test [18], in test [10], in [11], in test [12], in [13] and in [14] was “inactive” throughout. Further, the Potency entry in test [15] and in test [16] was “inactive” in each case. For the same molecule, the Potency in test [2] was 26.6 µM (active).

Regarding `C=C(c1ccc(C(=O)O)cc1)c1cc2c(cc1C)C(C)(C)CCC2(C)C`, the Potency in test [19] is 8.41 µM (active); in [4] it was 34.4 µM (active) and 29.8 µM (active); in test [10] it was 54.5 µM (active). Also, the Potency result in test [5], in test [8], in test [12], in [13], in [14] and in test [17] was “inactive” throughout.

Turning to `Clc1cccnc1`, the Potency result in test [1], in test [2], in test [3], in [4], in [7] and in test [8] was “inactive” in each case. The Potency entry in [18], in test [10], in test [11], in test [12], in [13] and in [14] was “inactive” in each case. Besides, the Potency entry in [15], in test [16] and in test [17] was “inactive” throughout. Besides, the outcome in test [6] and in test [9] was inactive.

As for `CCCCCCCCC(C)=O`, the Potency entry in [1], in test [2], in test [3], in test [4], in test [5] and in test [7] was “inactive” each time. For the same molecule, the Potency entry in test [18], in test [10], in [11], in [12], in test [13] and in test [14] was “inactive” throughout. Further, the Potency result in test [15], in [16] and in [17] was “inactive” throughout. Also, the call in [6] and in test [9] was inactive.

On to `C=CC(=C)CCC=C(C)C`, for which the Potency entry in test [19], in [2], in test [4], in test [8], in test [12] and in [14] was “inactive” in each case. For the same molecule, the Potency result in test [17] was “inactive”. The call in [9] was inactive. For the same molecule, the Potency in test [10] was 54.5 µM (active).

As for `COC(=O)C1=C(C)NC(C)=C(C(=O)OCCCN2CCC(c3ccccc3)(c3ccccc3)CC2)C1c1cccc([N+](=O)[O-])c1` (configuration not stated), the Potency was 29.8 µM (active) in [1]; 23.7 µM (active) in [2]; 23.7 µM (active) in [4]; 18.8 µM (active) in [18]; 18.8 µM (active) in test [10]; 13.3 µM (active) in [11]. Also, the Potency in test [17] is 26.6 µM (active). For the same molecule, the Potency entry in [3], in test [12], in test [14], in test [15] and in [16] was “inactive” each time. In [6], the molecule was called inactive.
